High-throughput results deposited in PubChem BioAssay by National Center for Advancing Translational Sciences (NCATS).
This is a sample that favours compounds with a hit; in the whole collection about 1.1% have one here.
CXXC DNA block: MLL CXXC-DNA interaction inhibition. Potency, µM (titrated, usually from 115 µM), for the others: at the top dose activity change, negative = inhibition, actives largely listed as inhibitors. hit rate 0.037% among 290,000. MLL-CXXC / FITC-HOXA9 DNA fluorescence polarization. AID 2662; active = well fitted inhibition curve with a large enough effect in the polarisation, with a control signal flat, not every such curve was filed as active; inconclusive = small, poorly fitted or top-dose-only effect, or effect the other way, or a change in a side signal; inactive = no such curve, though single readings can be large or run the other way; the % refers to the polarisation; note: potency is the fitted concentration of half-maximal effect
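Fluorescence polarization: 7 uM MLL-CXXC (stock) preincubated 5 min with compounds, then 50 nM fluorescein-HOX-A9 DNA (stock) added; 30 min ambient. Buffer 50 mM Tris-HCl pH 7.5, 50 mM NaCl, 1 mM DTT, 0.05% BSA.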
Menin MLL FP FL: inhibitors of human menin-MLL interaction, wild-type MLL peptide; Fluorescence polarization, fluorescein-MLL peptide displacement from menin; FP activity change, % at 61.4 µM; 290,000 tested, under 10 active; active = well fitted curve in the direction sought with a large enough effect in the polarisation, not every such curve was filed as active; inconclusive = small, poorly fitted or top-dose-only effect, or effect the other way, or a change in a side signal; inactive = no such curve, though single readings can be large or run the other way; the % refers to the polarisation; note: % of control where 0% means no effect
KCNH2 WT inh: KCNH2 (human, wildtype) channel inhibition; AID 720551; activity change, % at 1.84 µM; Q12809; hit rate 0.37% among 340,000; U2OS, BacMam KCNH2, thallium flux FluxOr; hits give low values;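 active = maximum activity change below -70%; inconclusive = maximum activity change between -70% and -50%; inactive = maximum activity change above -50%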; note: % is set by controls: 0 for no effect and ±100 for the full control effect
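U2OS cells transduced with wild-type KCNH2 virus are loaded with FluxOr dye for 45 min, and thallium flux is measured in kinetic reads before and after stimulation buffer. Rate constants are normalized to DMSO controls.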
KCNH2 3.1 inh: KCNH2 3.1 (human) potassium channel inhibition; U2OS KCNH2 3.1, thallium flux FluxOr; hits give low values; hit rate 0.95% among 340,000; activity change, % (tested at about 1.8 µM);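 active = maximum activity change below -70%; inconclusive = maximum activity change from -70% to -50%; inactive = maximum activity change above -50%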;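 note: thallium influx rate constant from kinetic fluorescence after stimulation buffer; % is set by controls: 0 for no effect and ±100 for the full control effect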
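Kinetic fluorescence (2 min after stimulation buffer) measures Tl+ influx through KCNH2 3.1 expressed by viral transduction in U2OS cells; the rate constant is normalized against DMSO controls serving as positive and negative references.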
Menin-MLL TR inh: displaces Texas Red mutant MLL peptide from human menin. Menin + Texas Red MLL mutant peptide, fluorescence polarization. Potency, µM (titrated, usually from 61.6 µM), without a hit: at the top dose FP activity change, negative = inhibition, usual class: inhibitors. hit rate 0.23% among 270,000. AID 1768; active = well fitted inhibition curve with a large enough effect in the polarisation, with a control signal flat, not every such curve was filed as active; inconclusive = small, poorly fitted or top-dose-only effect, or effect the other way, or a change in a side signal; inactive = no such curve, though single readings can be large or run the other way; the % refers to the polarisation; note: potency is the fitted concentration of half-maximal effect; % of control where 0% means no effect
* = called active by the depositor; ? = inconclusive; · = no result shown; [ ] = another dose, or the depositor's remark.

SMILES	CXXC DNA block	Menin MLL FP FL	KCNH2 WT inh	KCNH2 3.1 inh	Menin-MLL TR inh
Cc1cc(C)nc(SCc2ccc(Cl)cc2)n1	1%	-4	-16	-2	7%
CCOc1ccc(CN2CCN(Cc3cccn3-c3cccnc3)CC2CCO)cc1 (stereo not drawn)	-5%	-1	-46	9	-13%
NS(=O)(=O)c1ccc(CNC(=O)c2ccc(S(=O)(=O)NCc3ccco3)cc2)cc1	·	·	1	10	·
CCCCCCN1C[C@H](O)[C@@H](n2cc(C3CC3)nn2)C[C@@H]1c1ccc(OC)cc1	·	·	?	-117*	·
Cc1ccc(-n2c(SCC(=O)Nc3ccc4c(c3)OCO4)nnc2-c2cccs2)cc1	8%	-1	-154*	?	8%
CCOC(=O)NNc1ccc2nonc2c1[N+](=O)[O-]	40µM*	-2	1	4	·
Cc1csc(=O)n1CC(=O)OCc1nnc(-c2ccccc2)o1	·	·	-2	22	·
CCCCNc1c(-c2ccc(Sc3ccc(OC)cc3)cc2)nc2cc(C)ccn12	·	·	?	-84*	·
COc1ccc(Cc2nnc(NCCO)[nH]c2=O)cc1OC	-21%	2	-118*	9	1%
NNC(=O)CN1C(c2cccc(Cl)c2)=Nc2ccc(Br)cc2C1c1ccccc1 (stereo not drawn)	-15%	4	-2	-13	-7%
Nc1nc2ccccc2n1CCOc1ccc(Br)cc1	32%	-8	10	-91*	-5%
Cc1ccc(-c2nn(-c3ccccc3)cc2/C=N/NC(=O)c2ccc(Br)o2)cc1	30%	0	1	-35	?
COc1ccc(NC(=O)CCN2CCN(C/C=C/c3ccccc3)CC2)cc1	-7%	0	24	-105*	13%
CC(=O)Nc1ccn(C2CC3OCC(NC(=O)C(Cc4ccccc4)NC(=O)OC(C)(C)C)C3O2)c(=O)n1 (stereo not drawn)	·	-3	·	·	-19%
CCCNC(=O)c1ccc(N2CCC3(CC2)CC(c2cccc(Br)c2)=NO3)c(NC(=O)c2ccccc2)c1	·	·	-37	-42	·
O=C1CCN(CCc2ccccc2)CCN1[C@H](CO)c1ccccc1	-3%	-1	-5	4	-7%
CCN1CCN(c2ccc(S(=O)(=O)N3CCCCC3)cc2NC(=O)c2cccc(OC(F)F)c2)CC1	·	·	-84*	-118*	·
CC(C(=O)N(C)Cc1ccccc1)N1CCN(C/C=C/c2ccccc2)CC1 (stereo not drawn)	-7%	-2	15	-96*	·
CCN(CC)c1ccc(N=Nc2nn(C)c(C)c2[N+](=O)[O-])cc1	-2%	1	-125*	3	-1%
Cc1cc(C)n(CCCN2CCC(C(=O)Nc3cccc(-c4cccc(F)c4)c3)CC2)n1	?	-4	-105*	-102*	?
Cn1c(N)c(N=O)c(=O)n(C)c1=O	-13%	3	1	-10	·
CC[C@]12c3[nH]c4ccccc4c3CCN1C(=O)C(CC(=O)NCCN1CCOCC1)C[C@@H]2C(=O)N1CCN(C(=O)C2CC2)CC1 (stereo partly drawn)	·	·	-114*	6	·
O=CN1CCc2c([nH]c3ccccc23)C1c1cccc2cccnc12 (stereo not drawn)	·	0	·	·	15%
Cc1cccc(C)c1OCc1cc(C(=O)NC2CCC2)no1	11%	11	13	-94*	1%
O=C(c1cc(-c2cccc(O)c2)on1)N1CCCCC1	9%	0	-2	3	-4%
SMILES	CXXC DNA block	Menin MLL FP FL	KCNH2 WT inh	KCNH2 3.1 inh	Menin-MLL TR inh
O=[N+]([O-])c1cccc(CN2C(COCc3ccccc3)CCC=CS2(=O)=O)c1 (stereo not drawn)	·	2	·	·	37%
COc1ccccc1OCCn1cc(C=O)c2ccccc21	-4%	-7	-7	-90*	-8%
CCCCNc1c(-c2ccc(OC)c(SC(C)CC)c2)nc2ccc(C)cn12 (stereo not drawn)	·	·	-6	-47	·
Cc1ccc(OCCCC(=O)NC2CCCCC2)cc1	11%	1	-3	6	?
COc1cccc(-c2nc(CS(=O)(=O)CC(=O)Nc3c(C)cccc3C)c(C)o2)c1	-3%	3	3	-104*	1%
Cc1cccc(-n2c(SCC(=O)Nc3ccc4c(c3)OCO4)nnc2-c2ccoc2C)c1	-4%	0	-90*	-71*	?
Oc1ccc(-c2nccs2)cc1	·	·	16	-120*	·
CCOc1ccc(C(=O)Nc2ccccc2N2CCN(C(=O)c3ccccc3)CC2)cc1[N+](=O)[O-]	-3%	·	-92*	-104*	·
O=C(CC1SC(=O)N(c2ccccc2)C1=O)Nc1ccc(Cl)cc1 (stereo not drawn)	30%	0	-1	-3	·
COc1ccc(CNC(=O)[C@@H](NC(=O)C2CCN(S(=O)(=O)c3ccc(C)cc3)CC2)C(C)C)cc1OC	5%	·	-12	-74*	·
O=C(N/N=C/c1ccccc1)C(=O)N/N=C/c1ccccc1	1%	0	2	-4	?
COc1ccc(OC)c(NC(=O)CN2CCC(NC(=O)c3ccccc3C)CC2)c1	2%	0	-3	8	0%
CC(C(=O)Nc1ccc([N+](=O)[O-])cc1)N1CCN(C/C=C/c2ccccc2)CC1 (stereo not drawn)	-4%	2	-194*	16	-3%
COC(=O)c1ccccc1NS(=O)(=O)c1c(C)noc1C	-10%	·	5	-109*	·
O=C(COC(=O)c1cc(S(=O)(=O)N2CCOCC2)ccc1O)Nc1cc(S(=O)(=O)N2CCCC2)ccc1Cl	0%	5	-146*	-194*	·
O=C(Nc1cccnc1)c1ccc(COc2cc(Cl)ccc2Cl)o1	-6%	2	-104*	42	46%
Cn1c(SCC(=O)Nc2ccccc2[N+](=O)[O-])nnc1C(F)(F)F	-1%	1	-3	24	1%
CC(C)(C)c1ccc(N2C[C@@H](COc3ccc(C(=O)O)cc3)CC2=O)cc1	·	0	·	·	20%
C[C@H](CO)N1C[C@H](C)[C@@H](CN(C)S(=O)(=O)c2ccccc2C#N)OCc2cn(nn2)CCCC1=O	·	·	-5	1	·
Cc1noc(C)c1-c1nccc(NC2CC2)n1	·	-6	·	·	-1%
CC(=O)c1ccc(NC(=O)C2(c3ccccc3)CCOCC2)cc1	-2%	1	0	-108*	-16%
CCOC(=O)CC/C(C)=N\N=C1\SC(CC(=O)O)C(=O)N1c1ccccc1 (stereo not drawn)	?	5	2	8	·
CCO/C(=C/c1sc2ccc(OC)cc2[n+]1CCCS(=O)(=O)[O-])CC	2%	3	0	-6	?
Cc1ccc(CNC(=O)C2(CC(C)C)C=CCN2C(=O)c2ccccc2)o1 (stereo not drawn)	·	-1	·	·	-9%
